Screening results deposited in PubChem BioAssay by several laboratories.
Most compounds without a hit are left out; they make up all but 1.6% or so of the library.
Pemphigus Ab inh: human desmoglein-3 autoantibody binding inhibition; P32926; DSG3-coupled beads, scFv-anti-DSG3-GFP binding, flow cytometry; active compounds read low; binding (percent of control), % at 10 µM; 310,000 tested, 0.48% active; AID 588358;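 active = binding more than 3 SD below its plate's average and above zero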;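 also: hits lower antibody fragment binding to DSG3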
JMJD2C inh: blocks human GASC-1 demethylase activity. Q9H3R0. GST-JMJD2C(1-420) H3K9me3 demethylation, DELFIA europium. inhibition, % at 2.35 µM. 330,000 tested, 0.069% active;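 active = more than half of a compound's replicate wells show inhibition beyond 50%, single wells judged on their own value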;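 also: signal counts dimethyl H3K9 product captured on neutravidin plate; 0% = median of DMSO wells and 100% = 0.3 times that DMSO median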
Target sequence (Q9H3R0 1-420 limits assumed): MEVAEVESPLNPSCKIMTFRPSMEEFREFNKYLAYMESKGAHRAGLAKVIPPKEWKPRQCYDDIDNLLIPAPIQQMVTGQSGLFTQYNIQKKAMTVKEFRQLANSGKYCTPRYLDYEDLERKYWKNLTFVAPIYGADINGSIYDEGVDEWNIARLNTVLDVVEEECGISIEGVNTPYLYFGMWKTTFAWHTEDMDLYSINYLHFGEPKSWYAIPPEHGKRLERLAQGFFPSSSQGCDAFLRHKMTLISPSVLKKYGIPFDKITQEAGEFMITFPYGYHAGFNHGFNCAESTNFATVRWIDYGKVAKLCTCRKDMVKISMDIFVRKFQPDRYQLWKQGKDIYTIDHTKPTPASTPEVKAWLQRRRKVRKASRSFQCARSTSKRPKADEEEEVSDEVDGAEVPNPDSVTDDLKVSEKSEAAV
PREPL inhibitor: inhibitors of human prolyl oligopeptidase-like enzyme PREPL. Q4J6C6. recombinant PREPL, fluorescence polarization activity-based probe. inhibition, % at 5.96 µM. 320,000 tested, 0.68% active; in the data active = inhibition above about 43%;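 also: 0% = enzyme with DMSO and 100% = wells lacking enzyme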
VLA-4 inh: inhibition in a human VLA-4 binding assay; VLA-4 expressing cells, ligand binding flow cytometry; inhibition, % (about 7 µM as worked out from the volumes in the protocol); 330,000 tested, 0.2% active; in the data active = inhibition above about 50%
GRK2 inh: blocks RNA aptamer binding to human GRK2; inhibition of aptamer binding, % at 10 µM; AID 488847; P25098; bead flow cytometry, FAM-aptamer displacement from GRK2; 330,000 tested, 0.59% active;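 active = inhibition of aptamer binding above 40%, roughly 3 SD of noise, on plates passing a quality check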;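 also: median bead fluorescence of bound FAM aptamer so fluorescent compounds give negative values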
GRK2 inh confirm: confirmation of human GRK2 inhibitors displacing RNA aptamer. shares compounds with GRK2 inh. bead-bound GRK2, FAM-aptamer displacement, flow cytometry. aptamer displacement, % at 10 µM. 2,000 tested, 4% active;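 active = aptamer displacement above 40%, near three times the noise of non-fluorescent compounds, on plates passing quality checks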;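 also: negative values mostly reflect intrinsic compound fluorescence rather than true enhancement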
Aptamer quench SP: quenches fluorescent RNA aptamer, GRK2 hit artifact; shares compounds with GRK2 inh; Carboxyfluorescein RNA aptamer on beads, flow cytometry quenching; active compounds read low; fluorescence response (% of DMSO), % at 10 µM; 2,000 tested, under 10 active; AID 504580;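 active = compounds that quench the bead-bound fluorescent RNA probe, cutting fluorescence to under half of the solvent control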;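 also: counterscreen run without GRK2 so only probe quenching by compound is measured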
GRK2 confirm 2: human GRK2 inhibition confirmation, cherry pick 2; shares compounds with GRK2 inh; bead-bound GRK2, FAM-aptamer displacement, flow cytometry; inhibition of aptamer binding, % at 10 µM; 360 tested, under 10 active;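 active = inhibition of aptamer binding above 40%, about triple the noise seen with nonglowing compounds, on plates passing quality control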;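 also: negative values mostly come from compounds that fluoresce themselves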
FAM quench CP2: aptamer fluorescence quenching in GRK2 counter-screen | carboxyfluorescein RNA aptamer beads, flow cytometry quenching; active compounds read low | 360 tested, under 10 active | AID 588494 | fluorescence response vs DMSO, % at 10 µM | shares compounds with GRK2 inh;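 active = response vs DMSO under 50%, meaning signal dropped by over half, treated as fluorescence quencher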;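 also: labelled aptamer on streptavidin beads without GRK2 as a quench counter-screen; 100% = bead fluorescence of DMSO wells and lower means quenching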
Starred values were filed as active, the others as inactive.

`Cc1cc(C)cc(N=C2SC(CC(=O)Nc3ccccc3)C(=O)N2CCN2CCOCC2)c1` (stereo not drawn) gave JMJD2C inh 81.0, PREPL inhibitor -2.0, VLA-4 inh 0.3 and GRK2 inh 0.0.
`CC(C)Oc1ccc(S(=O)(=O)N2CCOCC2)cc1NC(=O)C1=NN(c2ccccc2)C(=O)CC1` gave Pemphigus Ab inh 103.0.
For O=C(Cn1cc([N+](=O)[O-])cn1)N1CCc2ccccc21 the results were Pemphigus Ab inh 120.0, JMJD2C inh -4.1, PREPL inhibitor 14.6, VLA-4 inh -6.5, GRK2 inh 3.0, GRK2 inh confirm 0.2 and Aptamer quench SP 98.5.
`O=C(NCc1ccccn1)C1COc2ccccc2O1` (stereo not drawn) gave Pemphigus Ab inh 94.7, JMJD2C inh 15.4, PREPL inhibitor 1.1, VLA-4 inh 11.7, GRK2 inh 90.0*, GRK2 inh confirm 3.4 and Aptamer quench SP 89.4.
Screening O=C1C=C(NCc2ccco2)CC(c2ccc(Cl)cc2)C1 (stereo not drawn) returned Pemphigus Ab inh 62.2, JMJD2C inh -2.8, PREPL inhibitor 2.2, VLA-4 inh 6.3, GRK2 inh 86.0*, GRK2 inh confirm -1.4 and Aptamer quench SP 97.6.
Screening O=C(N/N=C/c1ccco1)c1cc(-c2ccccc2)n[nH]1 returned Pemphigus Ab inh 88.6, JMJD2C inh 12.7, PREPL inhibitor -6.0, VLA-4 inh 2.3 and GRK2 inh 0.0.
`Cc1cc(C)cc(NC(=O)COC(=O)COc2ccc(N(C)S(=O)(=O)c3cccs3)cc2)c1` gave Pemphigus Ab inh 95.8, JMJD2C inh -2.4, PREPL inhibitor -1.0, VLA-4 inh -9.8, GRK2 inh 41.0*, GRK2 inh confirm -3.1 and Aptamer quench SP 98.4.
Screening Cc1ccc(C(=O)OCC(=O)NCc2ccc3c(c2)OCO3)o1 returned Pemphigus Ab inh 95.6, JMJD2C inh -1.4, PREPL inhibitor 24.8, VLA-4 inh 7.4 and GRK2 inh 0.0.
For CN=C(NC1CCCCC1)c1ccc([N+](=O)[O-])cc1 the results were Pemphigus Ab inh 98.7, JMJD2C inh -5.2, PREPL inhibitor -3.3, VLA-4 inh 4.3 and GRK2 inh 0.0.
`O=C(CSc1nnc(Nc2ccccc2F)s1)NC(=O)CN1CCCC1=O` gave Pemphigus Ab inh 97.3, JMJD2C inh -7.8, PREPL inhibitor -0.8, VLA-4 inh 1.7, GRK2 inh 47.0*, GRK2 inh confirm 25.9 and Aptamer quench SP 98.3.
`CC(=O)Nc1ccc(N2CCN(c3ccc(F)cc3)CC2)cc1` gave Pemphigus Ab inh 100.1, JMJD2C inh -22.4, PREPL inhibitor 0.6, VLA-4 inh 7.4, GRK2 inh 11.0, GRK2 inh confirm -0.7 and Aptamer quench SP 102.8.
c1ccc(CCNc2nc(-c3ccncc3)cs2)cc1 was read as JMJD2C inh -0.1, PREPL inhibitor 15.2, VLA-4 inh -2.1 and GRK2 inh 0.0.
`CC(=O)CSc1nnc(-c2ccc3c(c2)OCO3)o1` gave JMJD2C inh 64.5, PREPL inhibitor -11.6, VLA-4 inh 12.2 and GRK2 inh 9.0.
Cc1noc(C)c1S(=O)(=O)N(C)C[C@H]1Oc2ccc(NC(=O)Cn3cnnn3)cc2C(=O)N([C@H](C)CO)C[C@@H]1C was read as Pemphigus Ab inh 102.9, JMJD2C inh -36.7, PREPL inhibitor 1.4, VLA-4 inh -0.9 and GRK2 inh 3.0.
CCCCCCOc1ccc(C(=O)O)cc1 was read as Pemphigus Ab inh 87.4, JMJD2C inh -3.9, PREPL inhibitor 2.3, VLA-4 inh -25.1 and GRK2 inh 3.0.
`O=C(CSCC(=O)Nc1nc(-c2ccc3c(c2)OCO3)cs1)Nc1nccs1` gave Pemphigus Ab inh 109.2, JMJD2C inh 19.3, PREPL inhibitor 4.3, VLA-4 inh -33.6 and GRK2 inh 0.0.
`Cc1noc(C)c1CSCC(=O)Nc1cc(S(=O)(=O)N2CCCCC2)ccc1OC(C)C` gave Pemphigus Ab inh 100.0, JMJD2C inh -0.3, PREPL inhibitor 4.0, VLA-4 inh 4.7 and GRK2 inh 1.0.
Screening Cc1ccc(N2C(=O)[C@@H]3C(c4ccc(F)cc4)=NO[C@@H]3C2=O)cc1 returned Pemphigus Ab inh 102.0, JMJD2C inh 7.1, PREPL inhibitor 5.4, VLA-4 inh 23.6, GRK2 inh 4.0, GRK2 confirm 2 0.9 and FAM quench CP2 102.0.
O=C(Nc1ccccc1C(=O)Nc1ccc(Br)cn1)c1ccccc1Cl was read as Pemphigus Ab inh 108.4, JMJD2C inh 4.8, PREPL inhibitor -23.3, VLA-4 inh 32.4, GRK2 inh 44.0*, GRK2 confirm 2 15.9 and FAM quench CP2 100.0.
`O=C1NC(=O)/C(=C\c2ccc(Br)o2)S1` gave Pemphigus Ab inh 102.7, JMJD2C inh -2.8, PREPL inhibitor 22.1, VLA-4 inh -9.3, GRK2 inh 90.0*, GRK2 inh confirm 6.0 and Aptamer quench SP 93.8.
Screening CCNC(=S)NNC(=O)c1csc2c1CCC(C)C2 (stereo not drawn) returned JMJD2C inh 45.4, PREPL inhibitor 10.9, VLA-4 inh -11.7 and GRK2 inh 0.0.
Screening O=C(NCCOc1nc(N2CCOCC2)nc(N2CCOCC2)n1)Nc1ccccc1 returned JMJD2C inh -6.9, PREPL inhibitor 10.8, VLA-4 inh 1.6, GRK2 inh 46.0*, GRK2 inh confirm 0.4 and Aptamer quench SP 97.5.
`COc1ccc(-c2cn[nH]c2N)cc1` gave Pemphigus Ab inh 113.4, JMJD2C inh 10.5, PREPL inhibitor 1.4, VLA-4 inh 8.3, GRK2 inh 63.0*, GRK2 inh confirm 2.2 and Aptamer quench SP 81.6.
`Cc1ccc(NC(=O)C[n+]2cc(-c3ccc(C)cc3)n3c2CCC3)cc1` gave Pemphigus Ab inh 114.1, PREPL inhibitor 14.6, VLA-4 inh 1.3 and GRK2 inh 0.0.
Screening CCCCC(CC)CNC(=O)c1cccs1 (stereo not drawn) returned Pemphigus Ab inh 98.1, JMJD2C inh 7.0, PREPL inhibitor 2.7, VLA-4 inh 1.6 and GRK2 inh 1.0.
